# Screens: PubChem BioAssay, several laboratories
# ARNT-TACC3 inh – disrupts binding between human ARNT and TACC3. Q9Y6A5. AlphaScreen His-ARNT PAS-B/GST-TACC3 binding, luminescence; TACC3 fragment carries E629A point mutation. inhibition, % at 9.99 µM. actives 0.66% (n = 390,000);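 active means mean inhibition of replicates at least 50% and at least half of replicates each reaching 50%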;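 further: 0% = complete ARNT plus TACC3 wells and 100% = ARNT alone without TACC3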
# hiPSC survival – increases survival of single human iPS cells; actives 0.044% (n = 360,000); survival enhancement, % at 20 µM; hiPSC single-cell survival, ATPlite luminescence; 100% = ROCK inhibitor wells, 0% = DMSO; in the data active means survival enhancement above about 18%;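 further: cells exposed to compounds for 16 hours before the ATP read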
# ABCB6 inh 2 – inhibitors of human ABC transporter ABCB6; Q9NP58; K562-ABCB6 porphyrin accumulation, flow cytometry, 1 h; hits give low values; fluorescence ratio to DMSO, % at 10 µM; actives 0.19% (n = 360,000); AID 602162;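 active means fluorescence ratio to DMSO below 75%, the collection mean minus 3 SD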;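 further: signal is porphyrin accumulated inside mitochondria; 100% equals median channel fluorescence of DMSO control wells; lower ratio means ABCB6 inhibition with less porphyrin fluorescence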
# NRP1-CendR mod – NRP-1/CendR interaction modulation. O14786. FAM-RPARPAR peptide binding to NRP-1, fluorescence polarization. inhibition, % at 25 µM. actives 0.85% (n = 360,000). AID 602438;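 active means inhibition or corrected inhibition above about 18%, plus a signal ratio from 0.5 to 1.5, limit read from the data, passing the limit was not always enough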
# Target sequence (O14786 whole entry, looked up): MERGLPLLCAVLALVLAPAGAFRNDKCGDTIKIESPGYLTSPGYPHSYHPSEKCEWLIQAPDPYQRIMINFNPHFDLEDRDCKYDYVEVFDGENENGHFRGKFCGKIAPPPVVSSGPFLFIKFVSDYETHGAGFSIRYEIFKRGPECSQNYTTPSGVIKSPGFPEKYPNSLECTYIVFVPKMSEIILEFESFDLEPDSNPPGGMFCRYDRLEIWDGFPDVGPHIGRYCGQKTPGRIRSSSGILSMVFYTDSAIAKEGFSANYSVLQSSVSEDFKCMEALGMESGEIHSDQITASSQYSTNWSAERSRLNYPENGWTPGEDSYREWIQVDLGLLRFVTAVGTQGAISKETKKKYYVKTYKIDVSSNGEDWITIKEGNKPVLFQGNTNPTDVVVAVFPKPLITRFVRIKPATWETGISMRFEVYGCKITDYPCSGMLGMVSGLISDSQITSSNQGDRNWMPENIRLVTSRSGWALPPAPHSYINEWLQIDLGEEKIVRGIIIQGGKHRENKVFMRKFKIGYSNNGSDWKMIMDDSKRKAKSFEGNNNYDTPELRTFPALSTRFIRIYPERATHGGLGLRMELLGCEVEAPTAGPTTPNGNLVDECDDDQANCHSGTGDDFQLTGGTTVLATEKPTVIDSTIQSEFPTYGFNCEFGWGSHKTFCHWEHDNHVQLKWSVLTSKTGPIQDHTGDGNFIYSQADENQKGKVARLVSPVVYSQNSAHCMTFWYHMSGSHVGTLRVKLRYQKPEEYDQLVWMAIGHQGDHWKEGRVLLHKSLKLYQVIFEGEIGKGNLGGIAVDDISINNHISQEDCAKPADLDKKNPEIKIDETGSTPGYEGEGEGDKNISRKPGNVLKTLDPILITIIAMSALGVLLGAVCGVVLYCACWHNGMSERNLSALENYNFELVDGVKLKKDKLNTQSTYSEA
# INS-1E GSIS act – primary screen for activators of insulin secretion dependent on glucose, INS-1E cells, GLuc reporter luminescence; INS-1E GLuc reporter insulin secretion, 2-3 h; activation, % at 16.6 µM; actives 0.61% (n = 370,000); AID 743287;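 active means lowest replicate activation of at least 40%, so every replicate reaches that level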;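 further: 0% = median of neutral control wells and 100% = median of IBMX positive control wells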
# Active calls of the source: *; x = no result shown. A selection: hits, their analogues and other compounds. The true share with any hit is near 1.8%.
SMILES,ARNT-TACC3 inh,hiPSC survival,ABCB6 inh 2,NRP1-CendR mod,INS-1E GSIS act
NC(=O)C1=C[C@H](c2ccc(Br)cc2)C[C@H](OCc2ccc(CO)cc2)O1,-3,3,98,26*,3
CCOc1cc(C(=O)OCC(=O)Nc2cc(C)on2)cc(OCC)c1OCC,-1,6,93,5,76*
COc1ccc(CN(C)C[C@@H]2Oc3ccc(NC(=O)CCCCCC(=O)Nc4ccccc4N)cc3CC(=O)N([C@H](C)CO)C[C@H]2C)cc1,x,x,x,x,0
O=C(COc1ccccc1)Nc1nnc(-c2ccco2)o1,74*,0,93,2,0
O=C(COC(=O)c1cncc(Br)c1)Nc1nnc(-c2ccccc2)o1,-3,0,104,-19,11
C[C@@H]1CN([C@@H](C)CO)C(=O)c2cc(C#CC3(O)CCCC3)cnc2O[C@@H]1CN(C)C(=O)C1CCOCC1,-1,x,x,x,22
CSc1ncccc1C(=O)OCC(=O)NC1CCCCC1,-4,-1,98,23*,-1
CCOc1ccc(NC(=O)CN2CCc3ccccc3C2)cc1,-1,0,104,0,-7
COc1ccc(OCc2nc(N)nc(Nc3cccc(C)c3C)n2)cc1,0,-1,96,26*,x
CCOC(=O)C1CN(S(=O)(=O)c2ccccc2)C1,-7,0,96,6,-3
COc1cccc(Nc2c(Nc3cccc(OC)c3)c(=O)c2=O)c1,-5,0,99,-3,-4
Nc1cc(=O)n(Cc2ccccc2)c(=O)n1-c1ccc(Cl)cc1,-4,0,102,36*,x
Cc1ccc(S(=O)(=O)c2ncccc2[N+](=O)[O-])cc1,30,-1,113,-2,65*
C=C1CCN([C@H](C(=O)O)C(C)C)S(=O)(=O)c2ccccc21,-1,-1,97,36*,9
COc1ccc(C2=Nn3c(nnc3-c3ccccn3)SC2)cc1,82*,-3,91,-2,30
CC1(c2nnc(-c3ccc(F)cc3)o2)CC(c2ccc(F)cc2)=NO1 (centres undefined),-1,0,86,24*,1
CCCCN(CC)CCNC(=O)c1cc2c(-c3ccc(Cl)cc3)nn(C)c2s1,39,0,97,2,67*
O=C(CSc1cccc2cccnc12)OCC(=O)c1ccc(Br)cc1,10,-1,108,-16,x
COc1ccc2c3c(n(C)c2c1)[C@@H](CO)N(C(=O)Nc1ccccc1F)CC31CCN(C(=O)c2ccccc2)CC1,x,x,x,x,-28
Cc1noc(C)c1CCC(=O)NC1CCCN(Cc2ccc(CC(C)C)cc2)C1 (centres undefined),-4,0,96,-5,-8
O=C(NC1CCN(Cc2ccccc2)CC1)C1CCN(S(=O)(=O)c2cccc3nsnc23)CC1,x,-2,102,-10,x
C/C=C/c1ccc([C@@H]2[C@H](CO)N(C(=O)CN(C)C)C23CN(C(=O)C2CCCC2)C3)cc1,x,x,x,x,9
CCN(C(=O)CSc1nnc(-c2ccccc2Cl)n1C1CCCC1)C1CCS(=O)(=O)C1 (centres undefined),-3,-1,92,20*,x
Cc1cccc(-c2ccc(C3[C@@H]4CN(Cc5ccccc5)C[C@H]3N4)cc2)c1 (some centres undefined),x,x,x,x,14
CCc1ccc(-c2cc(C(=O)N/N=C/c3ccco3)[nH]n2)cc1,-1,-1,92,16,-5
CC(=O)Nc1ccc2nc3c(=O)n(C)c(=O)n(C)c3nc2c1,18,0,152,42*,23
O=C(Nc1ccc(Oc2ccccc2)nc1)C1CCN(Cc2cccc(F)c2)CC1,5,0,98,27*,-14
O=C(C[C@H]1C[C@H]2c3cc(NS(=O)(=O)c4ccc(F)cc4)ccc3O[C@H]2[C@@H](CO)O1)NCCc1ccccc1,-8,x,x,x,-24
Cc1cc(Oc2cccnc2)ccc1NC(=O)Cc1cn(C)c2ccccc12,x,x,x,x,162*
Cc1noc(C)c1NC(=O)N(C)C[C@@H]1OCCCC[C@@H](C)Oc2ccc(NC(=O)C3CCCCC3)cc2C(=O)N([C@@H](C)CO)C[C@@H]1C,9,x,x,x,6
